Laboratory results from paper PMC9911399, “Two distinct binding modes provide the RNA-binding protein RbFox with extraordinary sequence specificity”.
Residue numbers refer to the chain shown, from its start. Over roughly 16,000 sequences, “ka relative to ugcaugu” has its median near 0.096; the highest 2% begin near 0.35. The sample holds the highest values, similar sequences and a random draw of the others, so the mix is not that of the screen.

T1: RBFOX1 RRM RbFoxmut (Fox-RRM*) (Homo sapiens, UniProt Q9NWB1 109-208, R118D;E147R;N151S;E152T)
T1 sequence: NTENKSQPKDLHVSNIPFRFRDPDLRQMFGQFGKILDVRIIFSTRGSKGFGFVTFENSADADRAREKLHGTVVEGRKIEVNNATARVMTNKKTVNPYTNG

B1: UGGAGUG (DNA:RNA)
RNA: GGGAGACCGGAAUUCAGAUUGUCCUGGAGUGUUAAAUCCCGUCGUAGCCACCA
DNA 1: CAATCTGAATTCCGGTCTCCC
DNA 2: TGGTGGCTACGACGGGATT
B2: CGGAGUG (DNA:RNA)
RNA: B1 RNA with U25C
DNA 1: CAATCTGAATTCCGGTCTCCC
DNA 2: TGGTGGCTACGACGGGATT
B3: UGGAUGC (DNA:RNA)
RNA: B1 RNA with G29U, U30G, G31C
DNA 1: CAATCTGAATTCCGGTCTCCC
DNA 2: TGGTGGCTACGACGGGATT
B4: UGGAGAG (DNA:RNA)
RNA: B1 RNA with U30A
DNA 1: CAATCTGAATTCCGGTCTCCC
DNA 2: TGGTGGCTACGACGGGATT
B5: UGGAUCG (DNA:RNA)
RNA: B1 RNA with G29U, U30C
DNA 1: CAATCTGAATTCCGGTCTCCC
DNA 2: TGGTGGCTACGACGGGATT
B6: UGGACUG (DNA:RNA)
RNA: B1 RNA with G29C
DNA 1: CAATCTGAATTCCGGTCTCCC
DNA 2: TGGTGGCTACGACGGGATT
B7: CGGACUG (DNA:RNA)
RNA: B1 RNA with U25C, G29C
DNA 1: CAATCTGAATTCCGGTCTCCC
DNA 2: TGGTGGCTACGACGGGATT
B8: UGGAUCC (DNA:RNA)
RNA: B1 RNA with G29U, U30C, G31C
DNA 1: CAATCTGAATTCCGGTCTCCC
DNA 2: TGGTGGCTACGACGGGATT
B9: UGGAUGG (DNA:RNA)
RNA: B1 RNA with G29U, U30G
DNA 1: CAATCTGAATTCCGGTCTCCC
DNA 2: TGGTGGCTACGACGGGATT
B10: CGGAUGC (DNA:RNA)
RNA: B1 RNA with U25C, G29U, U30G, G31C
DNA 1: CAATCTGAATTCCGGTCTCCC
DNA 2: TGGTGGCTACGACGGGATT
B11: GGAUCCG (DNA:RNA)
RNA: B1 RNA with U25G, G27A, A28U, G29C, U30C
DNA 1: CAATCTGAATTCCGGTCTCCC
DNA 2: TGGTGGCTACGACGGGATT
B12: UGGAGAC (DNA:RNA)
RNA: B1 RNA with U30A, G31C
DNA 1: CAATCTGAATTCCGGTCTCCC
DNA 2: TGGTGGCTACGACGGGATT
B13: UAAGGAG (DNA:RNA)
RNA: B1 RNA with G26A, G27A, A28G, U30A
DNA 1: CAATCTGAATTCCGGTCTCCC
DNA 2: TGGTGGCTACGACGGGATT
B14: AGUAGGG (DNA:RNA)
RNA: B1 RNA with U25A, G27U, U30G
DNA 1: CAATCTGAATTCCGGTCTCCC
DNA 2: TGGTGGCTACGACGGGATT
B15: CAAGUGG (DNA:RNA)
RNA: B1 RNA with U25C, G26A, G27A, A28G, G29U, U30G
DNA 1: CAATCTGAATTCCGGTCTCCC
DNA 2: TGGTGGCTACGACGGGATT
B16: AUUCAGA (DNA:RNA)
RNA: GGGAGACCGGAAUUCAGAUUGUCCAUUCAGAUUAAAUCCCGUCGUAGCCACCA
DNA 1: CAATCTGAATTCCGGTCTCCC
DNA 2: TGGTGGCTACGACGGGATT
B17: AGUCACU (DNA:RNA)
RNA: B16 RNA with U26G, G30C, A31U
DNA 1: CAATCTGAATTCCGGTCTCCC
DNA 2: TGGTGGCTACGACGGGATT
B18: UACUUUU (DNA:RNA)
RNA: B1 RNA with G26A, G27C, A28U, G29U, G31U
DNA 1: CAATCTGAATTCCGGTCTCCC
DNA 2: TGGTGGCTACGACGGGATT
B19: UCCUCCU (DNA:RNA)
RNA: B1 RNA with G26C, G27C, A28U, G29C, U30C, G31U
DNA 1: CAATCTGAATTCCGGTCTCCC
DNA 2: TGGTGGCTACGACGGGATT
B20: UCUGGCC (DNA:RNA)
RNA: B1 RNA with G26C, G27U, A28G, U30C, G31C
DNA 1: CAATCTGAATTCCGGTCTCCC
DNA 2: TGGTGGCTACGACGGGATT
B21: UGGAUCU (DNA:RNA)
RNA: B1 RNA with G29U, U30C, G31U
DNA 1: CAATCTGAATTCCGGTCTCCC
DNA 2: TGGTGGCTACGACGGGATT
B22: UGGAGAA (DNA:RNA)
RNA: B1 RNA with U30A, G31A
DNA 1: CAATCTGAATTCCGGTCTCCC
DNA 2: TGGTGGCTACGACGGGATT
B23: UGGAGUC (DNA:RNA)
RNA: B1 RNA with G31C
DNA 1: CAATCTGAATTCCGGTCTCCC
DNA 2: TGGTGGCTACGACGGGATT

biological target: T1, RBFOX1 RRM RbFoxmut (Fox-RRM*); assay: EMSA; HiTS-Eq, 1 nM pool, 10 min; buffer printed only for the single-RNA assays: 10 mM Tris pH 7.5, 150 mM NaCl, 3.4 mM EDTA, 0.001% NP-40, 30 C; settings: tags: His6 N-terminal (pET28a); label: 5' 32P
How it was run: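 Purified RbFox RRM, wild type or mutant, was incubated for 10 min in 50 µL with 1 nM of a 5′-radiolabelled RNA pool carrying 7 randomized nucleotides, whose flanks were annealed to DNA oligonucleotides, over a series of increasing protein concentrations. Unbound RNA was resolved on 8% native PAGE, cut out, reverse-transcribed, barcoded by PCR and sequenced on an Illumina HiSeq 2500. Relative association constants were derived from changes in read counts for each RNA species versus the control reaction and normalised to the cognate motif.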

Binder | binding signal
B1 | 0.45 KA relative to UGCAUGU
B2 | 0.198 KA relative to UGCAUGU
B3 | 0.438 KA relative to UGCAUGU
B4 | 0.108 KA relative to UGCAUGU
B5 | 0.597 KA relative to UGCAUGU
B6 | 0.418 KA relative to UGCAUGU
B7 | 0.353 KA relative to UGCAUGU
B8 | 0.211 KA relative to UGCAUGU
B9 | 0.332 KA relative to UGCAUGU
B10 | 0.189 KA relative to UGCAUGU
B11 | 0.153 KA relative to UGCAUGU
B12 | 0.0876 KA relative to UGCAUGU
B13 | 0.11 KA relative to UGCAUGU
B14 | 0.0759 KA relative to UGCAUGU
B15 | 0.0554 KA relative to UGCAUGU
B16 | 0.0812 KA relative to UGCAUGU
B17 | 0.0668 KA relative to UGCAUGU
B18 | 0.097 KA relative to UGCAUGU
B19 | 0.0641 KA relative to UGCAUGU
B20 | 0.161 KA relative to UGCAUGU
B21 | 0.259 KA relative to UGCAUGU
B22 | 0.0999 KA relative to UGCAUGU
B23 | 0.18 KA relative to UGCAUGU
